Screens: PubChem BioAssay, National Center for Advancing Translational Sciences (NCATS)
L3MBTL1 inh: qHTS Assay for the Inhibitors of L3MBTL1 | Potency, µM (top dose mostly 57.1 µM), without a hit: at the highest dose activity, negative = inhibition, hits mostly inhibitors | AlphaScreen L3MBTL1–H3K9me1 peptide binding | hit rate 0.66% among 230,000 | AID 485360, 2010 | Lethal(3)malignant brain tumor-like protein 1 (Homo sapiens), Q9Y468; note: nearly all actives have a fitted effect of over 60% in size
Target sequence (Q9Y468 whole entry, looked up): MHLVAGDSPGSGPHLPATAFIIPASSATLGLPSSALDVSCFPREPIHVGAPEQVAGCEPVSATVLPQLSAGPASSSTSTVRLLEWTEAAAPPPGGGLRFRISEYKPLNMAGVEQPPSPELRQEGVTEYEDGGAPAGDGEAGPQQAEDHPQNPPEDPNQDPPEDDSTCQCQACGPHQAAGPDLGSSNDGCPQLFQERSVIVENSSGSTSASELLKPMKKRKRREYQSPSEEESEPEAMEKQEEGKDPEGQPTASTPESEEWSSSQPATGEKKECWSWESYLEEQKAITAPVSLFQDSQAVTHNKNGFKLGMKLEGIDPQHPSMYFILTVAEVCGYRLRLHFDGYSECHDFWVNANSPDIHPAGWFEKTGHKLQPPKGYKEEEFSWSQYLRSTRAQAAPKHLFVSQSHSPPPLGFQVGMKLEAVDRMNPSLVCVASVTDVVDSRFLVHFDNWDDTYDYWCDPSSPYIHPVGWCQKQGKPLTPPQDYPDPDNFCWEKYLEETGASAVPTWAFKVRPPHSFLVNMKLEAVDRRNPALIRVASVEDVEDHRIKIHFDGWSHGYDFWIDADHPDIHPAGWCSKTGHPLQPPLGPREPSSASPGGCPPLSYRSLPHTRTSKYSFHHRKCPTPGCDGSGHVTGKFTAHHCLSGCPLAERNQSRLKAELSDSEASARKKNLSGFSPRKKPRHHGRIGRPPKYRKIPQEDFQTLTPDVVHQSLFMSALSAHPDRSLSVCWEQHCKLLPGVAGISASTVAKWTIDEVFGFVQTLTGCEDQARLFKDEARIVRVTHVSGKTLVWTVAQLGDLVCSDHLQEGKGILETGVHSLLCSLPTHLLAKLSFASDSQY
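Read-out is AlphaScreen signal from streptavidin donor and nickel chelate acceptor beads (10 ug/mL final each) bridging L3MBTL1 (50 nM) and biotinylated K9-monomethylated H3(1-15) peptide (75 nM), after 30 min compound exposure at room temperature.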
RECQ1 inh: qHTS Assay for Inhibitors of RecQ-Like Dna Helicase 1 (RECQ1) | ATP-dependent DNA helicase Q1 (Homo sapiens), P46063 | RECQ1 DNA unwinding, red fluorescence kinetic read | Potency, µM (highest dose often 57.3 µM), inactives show top-dose activity, negative = inhibition, most hits filed as inhibitors | hit rate 0.54% among 240,000 | AID 2549, 2010;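 note: plate controls were vehicle for no effect and no enzyme for full effect; nearly all actives have a fitted effect of over 30% in size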
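50 nM RECQ1T1 preincubated 15 min with compound in Tris pH 8.0 buffer with MgCl2, DTT, Tween-20 and 2.5 ug/ml poly(dI-dC); started with 200 nM TAMRA/BHQ-2 forked duplex and 2 mM ATP. Unwinding read as fluorescence (525/598 nm), two reads 2 h apart.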
APE1 inh-1: qHTS Assay for Inhibitors of the Human Apurinic/apyrimidinic Endonuclease 1 (APE1); Potency, µM (series often up to 65.8 µM), without a hit: top-dose activity change, negative = inhibition, usual class: inhibitors; hit rate 0.35% among 350,000; recombinant APE1, TAMRA/BHQ-2 abasic DNA cleavage fluorescence; DNA repair nuclease/redox regulator APEX1 (Homo sapiens), P27695; AID 2517, 2012;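 note: plate controls were vehicle for no effect and reference inhibitor for full effect; nearly all actives have a fitted effect of over 55% in size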
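0.75 nM APE1 + cpd, 15 min RT; start w/ 50 nM TAMRA/BHQ-2 THF-abasic dsDNA; kinetic fluor 525/598 nm ×3 reads @60 s; Δ(read3−read1); normalized to DMSO and NSC13755 control wells.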
KDM4E inh: qHTS Assay for Inhibitors of Human Jumonji Domain Containing 2E (JMJD2E); JMJD2E catalytic domain, FDH-coupled NADH fluorescence (FDH is formaldehyde dehydrogenase); Potency, µM (series often up to 57.1 µM), for the others: top-dose activity change, negative = inhibition, usual class: inhibitors; hit rate 1.6% among 230,000; active = well fitted inhibition curve with a large enough effect, not every such curve was filed as active; inconclusive = small, poorly fitted or top-dose-only effect, or another doubt; inactive = no such curve, though single readings can be large or run the other way;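 note: 0% = wells with enzyme and -100% = buffer wells without enzyme; nearly all actives have a fitted effect of over 50% in size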
BLM inh: qHTS Assay for Inhibitors of Bloom's syndrome helicase (BLM); recombinant BLM DNA unwinding, fluorescence dequenching; Potency, µM (doses to about 56.1 µM), inactives show top-dose activity change, negative = inhibition, usual class: inhibitors; hit rate 0.2% among 350,000; AID 2528, 2010;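 note: plate controls were vehicle for no effect and no enzyme for full effect; nearly all actives have a fitted effect of over 35% in size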
DNA dye displace: Counterscreen for APE1 Inhibitors: Fluorescent Dye Displacement Assay; AID 2564, 2010; DNA fluorescent dye displacement counterscreen, fluorescence; Potency, µM (titrated, usually from 28.5 µM), for inactives: at the top dose activity change, negative = inhibition, actives largely listed as inhibitors; hit rate 7% among 480; shares compounds with APE1 inh-1;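 note: loss of thiazole orange fluorescence as the dye is displaced from duplex DNA; 0% = ThO with dsDNA and no compound and -100% = ThO without dsDNA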
EndoIV counter: Counterscreen for APE1 Inhibitors: qHTS Assay for Inhibitors of Endonuclease IV | shares compounds with APE1 inh-1 | E. coli Endo IV, fluorogenic AP-site DNA cleavage | Potency, µM (doses to about 27.1 µM), for the others: at the highest dose activity change, negative = inhibition, most hits filed as inhibitors | hit rate 4% among 560 | AID 2565, 2010;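 note: plate controls were uninhibited enzyme wells for no effect and no enzyme buffer wells for full effect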
APE1 inh-2: Confirmation qHTS Assay for Inhibitors of the Human Apurinic/apyrimidinic Endonuclease 1 (APE1). shares compounds with APE1 inh-1. purified APE1, fluorogenic abasic-site DNA cleavage. Potency, µM (highest dose often 57.1 µM), for inactives: top-dose activity change, negative = inhibition, usual class: inhibitors. hit rate 44% among 750. AID 2572, 2010; note: nearly all actives have a fitted effect of over 30% in size
APE1 FP: qHTS FP-Based Assay for Inhibitors of the Human Apurinic/apyrimidinic Endonuclease 1 (APE1). APE1 binding to TAMRA-labelled double-stranded DNA, fluorescence polarization displacement. shares compounds with APE1 inh-1. hit rate 7% among 480. Potency, µM (doses to about 28.5 µM), for the others: at the highest dose activity, negative = inhibition, usual class: inhibitors. AID 2573, 2010
The depositor's hits bear a star; [ ] = dose if it differs, or a comment. This excerpt belongs to a sample that is enriched for hits. Unless noted, calls come from the whole dose curve; as a rule, active = well fitted curve in the direction sought with a large enough effect; inconclusive = small, poorly fitted or top-dose-only effect, or another doubt; inactive = no such curve, though single readings can be large; an effect the other way counts as inactive or inconclusive. Unless noted, % is set by controls: 0 for no effect and ±100 for the full control effect; potency is the fitted concentration of half-maximal effect.

What do the screens show for `O=C1c2ccccc2C(=O)c2ccccc21`?
RECQ1 inh: -9%; APE1 inh-1: -4%; KDM4E inh: 3%; BLM inh: 2%

Results for COP(=O)(OC)[C@@H](O)C(Cl)(Cl)Cl ?
RECQ1 inh: 2%[25.9 µM]; APE1 inh-1: -2%[21 µM]; KDM4E inh: 2%[25.5 µM]; BLM inh: -3%[21.4 µM]

How did O=c1c(O)c(-c2ccc(O)c(O)c2)oc2c(O)c(O)cc(O)c12 do in these assays?
RECQ1 inh: inactive; APE1 inh-1: inconclusive; KDM4E inh: 2.8µM*; BLM inh: -11%; EndoIV counter: -11%[57.1 µM]; APE1 inh-2: 0.5µM*

What do the screens show for `COc1cccc(N2CCN(Cc3cccc(Cl)c3)CC2)c1`?
L3MBTL1 inh: -10%; RECQ1 inh: -1%; APE1 inh-1: -6%; KDM4E inh: -11%; BLM inh: -3%

Results for Clc1cnc(Oc2ccc(Oc3ncc(Cl)cc3Cl)cc2)c(Cl)c1 ?
RECQ1 inh: -7%; APE1 inh-1: -8%; KDM4E inh: 9%; BLM inh: -2%; EndoIV counter: -1%[57.1 µM]; APE1 inh-2: -11%

What do the screens show for `CCc1c(C(=O)OC)ncc2[nH]c3cc(OC)c(OC)cc3c12`?
RECQ1 inh: -4%; APE1 inh-1: -9%; KDM4E inh: inconclusive; EndoIV counter: -54%[57.1 µM]; APE1 inh-2: -27%

How did CC(=O)NCC(=O)Nc1ccc(Br)cc1C(=O)c1ccccc1 do in these assays?
L3MBTL1 inh: 1%; RECQ1 inh: 0%; APE1 inh-1: 3%; KDM4E inh: 2%; BLM inh: -1%

What do the screens show for `Cc1c(N=Nc2c(O)[nH]c(=S)[nH]c2=O)c(=O)n(-c2ccccc2)n1C`?
L3MBTL1 inh: inconclusive; RECQ1 inh: -21%; APE1 inh-1: -2%; KDM4E inh: -6%; BLM inh: 2%

Results for CC(=O)OCC1=C(C(=O)O)N2C(=O)C(NC(=O)CCCC(N)C(=O)O)C2SC1 (stereo not drawn) ?
RECQ1 inh: 3%; APE1 inh-1: 22µM*; KDM4E inh: 8.9µM*; BLM inh: inconclusive; DNA dye displace: -1%[57.1 µM]; EndoIV counter: 27%[57.1 µM]; APE1 inh-2: -7%; APE1 FP: 30%[57.1 µM]

What do the screens show for `Cc1cc(/C=C2/C(=O)NC(=O)N(Cc3ccco3)C2=O)c(C)n1-c1ccccc1`?
L3MBTL1 inh: -28%; RECQ1 inh: 28µM*; APE1 inh-1: inconclusive; KDM4E inh: -8%; BLM inh: -28%; DNA dye displace: 4%; EndoIV counter: 8%; APE1 inh-2: inconclusive; APE1 FP: -3%

Results for CC1(C)CC2(CCO1)NCCN1C(=O)CSC12 (stereo not drawn) ?
L3MBTL1 inh: 1%; RECQ1 inh: -18%; APE1 inh-1: 13%; KDM4E inh: -2%; BLM inh: 0%

What do the screens show for `CCN1C(=O)C(=C2C=C(C)N(Cc3ccco3)C(C)=C2)C(=O)N(CC)C1=S`?
L3MBTL1 inh: 38%; RECQ1 inh: -3%; APE1 inh-1: -3%; KDM4E inh: -17%; BLM inh: -5%

Results for C/C=C(/C)C(=O)O[C@H]1C(C)=C2C([C@@H]1OC(=O)CCCCCCC)[C@@](C)(OC(C)=O)C[C@@H](OC(=O)CCC)[C@@]1(O)[C@H]2OC(=O)[C@@]1(C)O (stereo partly drawn) ?
RECQ1 inh: -15%; APE1 inh-1: -4%; KDM4E inh: -12%; EndoIV counter: 10µM*; APE1 inh-2: inconclusive

How did C[C@@]12CC(=O)[C@H]3[C@@H](CCC4=CC(=O)CC[C@]43C)[C@H]1CCC2=O do in these assays?
RECQ1 inh: -10%[25.9 µM]; APE1 inh-1: 0%[21 µM]; KDM4E inh: 2%[25.5 µM]; BLM inh: 4%[21.4 µM]

How did O=C1NC(=O)N(c2ccc3c(c2)OCO3)C(=O)/C1=C\c1ccc(-c2ccccc2C(=O)O)o1 do in these assays?
L3MBTL1 inh: inconclusive; RECQ1 inh: -16%; APE1 inh-1: 20µM*; KDM4E inh: inconclusive; BLM inh: -2%; DNA dye displace: 14%; EndoIV counter: -4%; APE1 inh-2: 10µM*; APE1 FP: 5%

Results for CO/N=C(\C(=O)N[C@@H]1C(=O)N2C(C(=O)O)=C(CSc3nc(=O)c(O)nn3C)CSC12)c1csc(N)n1 (stereo partly drawn) ?
RECQ1 inh: inconclusive; APE1 inh-1: 10µM*; KDM4E inh: inconclusive; EndoIV counter: -15%[57.1 µM]; APE1 inh-2: 2.2µM*

How did CC[C@@]1(O)C(=O)OCc2c1cc1n(c2=O)Cc2cc3ccccc3nc2-1 do in these assays?
RECQ1 inh: -3%; APE1 inh-1: 9%; KDM4E inh: inconclusive; BLM inh: 5%; EndoIV counter: -5%[57.1 µM]; APE1 inh-2: -23%

Results for CC1=C2C3OC(=O)C(C)C3CC[C@@]2(C)C=CC1=O (stereo partly drawn) ?
L3MBTL1 inh: 4%; RECQ1 inh: -16%; APE1 inh-1: inconclusive; KDM4E inh: 5%; BLM inh: 2%; EndoIV counter: -4%[57.1 µM]; APE1 inh-2: -4%

What do the screens show for `CN1Cc2ccccc2[C@@H]2c3cccc4[nH]cc(c34)C[C@H]21`?
RECQ1 inh: -11%; APE1 inh-1: inconclusive; KDM4E inh: 10µM*; BLM inh: 2%; DNA dye displace: -6%[57.1 µM]; EndoIV counter: -22%[57.1 µM]; APE1 inh-2: inconclusive; APE1 FP: -9%[57.1 µM]
